According to PubChem BioAssay:
Active and inactive are the calls of the source.

Tests used:
[1] = system: PRMT1 (protein arginine N-methyltransferase 1); assay: small molecules binding arginine methyltransferase PRMT1 – biochemical, small-molecule microarray, 635 nm fluorescence, primary screen (AID 1088); settings: higher = more signal;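 further: binding of Prmt1 protein to compounds spotted on small-molecule microarray slides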
[2] = growth effects on S. cerevisiae YJM789 – YJM789 clinical isolate, OD600, 24 h, basal, primary screen (AID 1089); settings: higher = more signal, called active from +8 up or from −8 down;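 further: growth of clinical yeast isolate S. cerevisiae YJM 789 seeded 1000 cells per well; test concentration not given here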
[3] = S. pombe growth modifiers, basal conditions – strain 972, OD600, 24 h, no modulator, primary screen (AID 1090);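 further: basal condition with compound alone and no growth modifier present; test concentration not given here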; settings: S. pombe 972 growth, higher = more signal, called active from +8 up or from −8 down
[4] = budding yeast growth modifiers under rapamycin – strain BY4716, OD600, 96 h, primary screen (AID 1091); further: test concentration not given here; settings: S. cerevisiae BY4716 + rapamycin, higher = more signal, called active from +8 up or from −8 down
[5] = biological target: Torsin-1A-interacting protein 2 (Homo sapiens) (UniProt Q8NFQ8); assay: small molecules binding lysate-expressed LULL1 – cell lysate, human LULL1 lysate, 635/667 nm fluorescence, primary screen (AID 1092); settings: small-molecule microarray, hLULL1 lysate binding, 635 nm fluorescence; higher = more signal;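 further: probe is lysate of COS7 cells overexpressing human LULL1; score merges per-feature 667 nm fluorescence with signal-to-noise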
[6] = optical density change of DRC41 E. coli – strain DRC41, OD650, 24 h, E. coli filamentation project, primary screen (AID 1093);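 further: MC1000 strain lacking acrAB efflux and sulA so SOS filamentation is blocked; test concentration not given here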; settings: E. coli DRC41 growth, higher = more signal, called active from +8 up or from −8 down
[7] = probe aLefty2 binding to arrayed compounds – biochemical, biotinylated probe, 635/667 nm fluorescence, primary screen (AID 1094); settings: small-molecule microarray, higher = more signal;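 further: score merges spot fluorescence near 667 nm with spot signal-to-noise ratio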
[8] = system: Noggin (protein binding on small-molecule microarray); assay: small molecules binding Noggin protein – biochemical, 635/667 nm fluorescence, primary screen (AID 1095); settings: 635 nm fluorescence, higher = more signal;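 further: score merges 667 nm feature fluorescence with signal to noise over triplicate slides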
[9] = biological target: Neurogenic locus notch homolog protein 3 (Homo sapiens) (UniProt Q9UM47); assay: small molecules binding NOTCH3 protein – biochemical, 635/667 nm fluorescence, primary screen (AID 1096); settings: small-molecule microarray, 635 nm fluorescence, higher = more signal
[10] = probe aEGFR binding to arrayed compounds – biochemical, biotinylated probe, 635/667 nm fluorescence, primary screen (AID 1097); settings: small-molecule microarray, higher = more signal;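 further: probe is a biotinylated anti-EGFR antibody binding compounds printed on slides; score combines fluorescence near 667 nm and signal to noise of each spot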
[11] = system: Plasmodium falciparum Sir2 (PF13_0152, Sir2A); assay: Plasmodium falciparum Sir2A binding compounds – biochemical, small-molecule microarray, 635 nm fluorescence, primary screen (AID 1098); settings: fluorescence 635 nm, higher = more signal;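 further: score merges spot fluorescence intensity with its signal-to-noise ratio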
[12] = probe aDKK1 binding to arrayed compounds – biochemical, biotinylated probe, 635/667 nm fluorescence, primary screen (AID 1099); settings: small-molecule microarray, higher = more signal;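 further: score merges 667nm spot fluorescence with signal to noise across triplicate slides; reference of the scale not given here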
[13] = probe aCHRDL2 binding to arrayed compounds – biochemical, biotinylated probe, 635/667 nm fluorescence, primary screen (AID 1100); settings: small-molecule microarray, higher = more signal
[14] = change in splice reporter luminescence, either direction, cell-based, HEK293, spliceosome inhibition project, primary screen (AID 1101); settings: HEK293 splicing luciferase reporter, 24 h, higher = more signal, called active from +8 up or from −8 down;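 further: HEK293 cells carrying a splicing-competent luciferase reporter gene; test concentration not given here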
[15] = biological target: Fibroblast growth factor 10 (Homo sapiens) (UniProt O15520); assay: compounds binding fibroblast growth factor 10 – biochemical, small-molecule microarray, 635 nm fluorescence, primary screen (AID 1102); settings: FGF10 binding, fluorescence 635 nm, higher = more signal
[16] = system: glycogen synthase kinase-3 (GSK3A per assay name; protocol says GSK3B); assay: compounds binding glycogen synthase kinase-3 – biochemical, small-molecule microarray, 635 nm fluorescence, GSK3A, primary screen (AID 1103); settings: fluorescence 635 nm, higher = more signal; further: the record names both GSK3A and GSK3B
[17] = biological target: Epidermal growth factor receptor (Homo sapiens) (UniProt P00533); assay: compounds binding epidermal growth factor receptor – biochemical, small-molecule microarray, 635 nm fluorescence, primary screen (AID 1104); settings: EGFR binding, higher = more signal;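 further: score merges 667 nm emission intensity with spot signal to noise over triplicate slides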
[18] = biological target: Follistatin-related protein 3 (Homo sapiens) (UniProt O95633); assay: compounds binding follistatin-related protein 3 – biochemical, small-molecule microarray, 635 nm fluorescence, primary screen (AID 1105); settings: FSTL3 binding, higher = more signal;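 further: score merges emission near 667 nm and signal to noise per printed spot across three slides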
[19] = biological target: Dickkopf-related protein 1 (Homo sapiens) (UniProt O94907); assay: small molecules binding DKK1 protein – biochemical, small-molecule microarray, 635 nm fluorescence scan, primary screen (AID 1106); settings: higher = more signal;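 further: score merges emission near 667 nm with signal to noise over three replicate slides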
[20] = system: Inhibin beta A chain (activin A); assay: small molecules binding activin A – biochemical, small-molecule microarray, 635 nm fluorescence scan, primary screen (AID 1107); settings: INHBA, higher = more signal;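 further: mouse activin A protein probed at 4.33 µg/mL on printed slides; score merges bound-protein fluorescence near 667 nm with spot signal-to-noise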

Sequence of Epidermal growth factor receptor (Homo sapiens) (P00533 whole entry, looked up): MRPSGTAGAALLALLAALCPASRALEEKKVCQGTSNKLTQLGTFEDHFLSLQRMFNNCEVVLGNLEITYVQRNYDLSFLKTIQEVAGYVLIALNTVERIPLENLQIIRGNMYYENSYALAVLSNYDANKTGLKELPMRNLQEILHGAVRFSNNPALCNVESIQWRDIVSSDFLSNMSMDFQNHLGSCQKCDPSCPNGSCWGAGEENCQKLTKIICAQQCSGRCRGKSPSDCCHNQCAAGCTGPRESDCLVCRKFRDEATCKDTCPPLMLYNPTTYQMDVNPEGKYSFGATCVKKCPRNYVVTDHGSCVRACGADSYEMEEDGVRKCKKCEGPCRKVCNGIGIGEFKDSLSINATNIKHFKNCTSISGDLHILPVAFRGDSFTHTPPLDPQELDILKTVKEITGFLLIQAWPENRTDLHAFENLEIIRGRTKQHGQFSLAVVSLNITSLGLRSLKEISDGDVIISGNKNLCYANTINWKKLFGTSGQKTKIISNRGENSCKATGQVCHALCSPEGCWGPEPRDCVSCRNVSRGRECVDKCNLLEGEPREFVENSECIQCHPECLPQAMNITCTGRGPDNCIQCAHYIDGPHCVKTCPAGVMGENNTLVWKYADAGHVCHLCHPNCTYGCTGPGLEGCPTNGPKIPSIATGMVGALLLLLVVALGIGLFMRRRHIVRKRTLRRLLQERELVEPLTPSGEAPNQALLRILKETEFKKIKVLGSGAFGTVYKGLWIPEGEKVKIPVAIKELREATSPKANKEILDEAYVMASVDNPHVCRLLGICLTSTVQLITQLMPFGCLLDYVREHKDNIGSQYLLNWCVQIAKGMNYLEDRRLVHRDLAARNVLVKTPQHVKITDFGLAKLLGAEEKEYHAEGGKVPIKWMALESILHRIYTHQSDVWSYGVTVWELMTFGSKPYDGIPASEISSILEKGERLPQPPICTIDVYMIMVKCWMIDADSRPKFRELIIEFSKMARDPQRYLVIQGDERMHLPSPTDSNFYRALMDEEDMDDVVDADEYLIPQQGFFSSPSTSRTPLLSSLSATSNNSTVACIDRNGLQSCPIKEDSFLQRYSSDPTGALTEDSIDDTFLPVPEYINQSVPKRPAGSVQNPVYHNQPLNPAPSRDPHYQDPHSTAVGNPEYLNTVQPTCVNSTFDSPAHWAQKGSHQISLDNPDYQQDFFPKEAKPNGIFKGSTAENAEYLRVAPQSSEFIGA
Sequence of Neurogenic locus notch homolog protein 3 (Homo sapiens) (Q9UM47 whole entry, looked up): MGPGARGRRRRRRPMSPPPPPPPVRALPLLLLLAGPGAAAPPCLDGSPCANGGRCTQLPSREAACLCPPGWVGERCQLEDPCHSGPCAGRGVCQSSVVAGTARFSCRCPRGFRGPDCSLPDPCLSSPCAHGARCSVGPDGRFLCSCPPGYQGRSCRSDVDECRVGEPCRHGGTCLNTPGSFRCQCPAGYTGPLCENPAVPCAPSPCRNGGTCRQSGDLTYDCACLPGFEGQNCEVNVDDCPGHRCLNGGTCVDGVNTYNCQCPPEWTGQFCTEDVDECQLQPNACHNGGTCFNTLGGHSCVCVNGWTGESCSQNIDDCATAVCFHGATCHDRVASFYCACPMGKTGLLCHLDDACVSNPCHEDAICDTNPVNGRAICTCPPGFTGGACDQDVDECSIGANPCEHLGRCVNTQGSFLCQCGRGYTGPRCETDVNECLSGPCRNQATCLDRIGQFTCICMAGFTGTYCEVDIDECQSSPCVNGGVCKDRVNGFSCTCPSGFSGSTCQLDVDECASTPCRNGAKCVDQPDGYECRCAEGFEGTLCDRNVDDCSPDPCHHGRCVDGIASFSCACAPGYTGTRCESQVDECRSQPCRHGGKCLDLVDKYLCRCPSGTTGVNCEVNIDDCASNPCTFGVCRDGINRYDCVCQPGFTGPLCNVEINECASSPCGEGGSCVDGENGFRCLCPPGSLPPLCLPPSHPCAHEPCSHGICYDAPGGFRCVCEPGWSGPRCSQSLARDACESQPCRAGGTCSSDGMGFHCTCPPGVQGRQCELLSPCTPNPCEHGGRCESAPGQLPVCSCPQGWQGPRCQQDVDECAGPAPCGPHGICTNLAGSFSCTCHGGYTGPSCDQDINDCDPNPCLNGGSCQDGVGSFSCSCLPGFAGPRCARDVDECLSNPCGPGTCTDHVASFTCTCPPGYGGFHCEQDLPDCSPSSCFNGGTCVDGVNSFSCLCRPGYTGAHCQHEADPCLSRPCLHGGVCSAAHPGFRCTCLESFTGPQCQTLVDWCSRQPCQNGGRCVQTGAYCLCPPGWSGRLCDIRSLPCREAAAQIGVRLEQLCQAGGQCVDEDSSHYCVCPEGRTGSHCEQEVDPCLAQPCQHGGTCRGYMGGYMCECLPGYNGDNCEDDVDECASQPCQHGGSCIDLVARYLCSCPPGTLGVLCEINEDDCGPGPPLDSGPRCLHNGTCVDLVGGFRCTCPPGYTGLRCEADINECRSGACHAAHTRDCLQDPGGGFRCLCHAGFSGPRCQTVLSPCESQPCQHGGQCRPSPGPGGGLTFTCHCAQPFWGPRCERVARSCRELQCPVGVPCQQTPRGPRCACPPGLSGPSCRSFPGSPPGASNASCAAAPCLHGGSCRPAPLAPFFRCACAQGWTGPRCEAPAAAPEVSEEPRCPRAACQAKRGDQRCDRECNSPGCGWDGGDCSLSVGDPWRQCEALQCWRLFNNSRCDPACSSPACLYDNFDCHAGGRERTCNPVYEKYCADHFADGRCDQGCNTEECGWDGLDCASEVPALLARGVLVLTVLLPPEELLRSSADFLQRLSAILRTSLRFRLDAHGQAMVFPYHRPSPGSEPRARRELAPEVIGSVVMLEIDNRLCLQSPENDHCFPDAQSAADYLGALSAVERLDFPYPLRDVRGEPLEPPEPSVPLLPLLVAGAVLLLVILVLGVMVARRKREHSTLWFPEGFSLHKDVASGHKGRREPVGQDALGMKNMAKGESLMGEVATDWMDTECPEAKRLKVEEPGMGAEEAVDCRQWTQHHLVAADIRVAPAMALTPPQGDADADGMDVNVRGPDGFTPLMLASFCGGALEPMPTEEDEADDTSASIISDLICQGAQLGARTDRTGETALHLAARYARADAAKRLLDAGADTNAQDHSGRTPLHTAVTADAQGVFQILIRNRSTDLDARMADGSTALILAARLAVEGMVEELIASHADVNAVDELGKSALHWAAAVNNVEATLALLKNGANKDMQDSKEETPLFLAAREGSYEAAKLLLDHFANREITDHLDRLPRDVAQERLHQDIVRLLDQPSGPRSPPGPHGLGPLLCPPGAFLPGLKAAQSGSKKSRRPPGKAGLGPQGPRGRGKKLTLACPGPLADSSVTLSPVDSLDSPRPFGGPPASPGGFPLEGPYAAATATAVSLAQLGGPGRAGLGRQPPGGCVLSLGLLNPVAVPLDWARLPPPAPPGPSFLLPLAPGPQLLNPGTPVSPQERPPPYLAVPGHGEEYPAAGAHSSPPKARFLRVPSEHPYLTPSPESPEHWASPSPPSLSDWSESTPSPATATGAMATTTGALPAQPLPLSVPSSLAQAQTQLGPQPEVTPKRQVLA
Sequence of Fibroblast growth factor 10 (Homo sapiens) (O15520 whole entry, looked up): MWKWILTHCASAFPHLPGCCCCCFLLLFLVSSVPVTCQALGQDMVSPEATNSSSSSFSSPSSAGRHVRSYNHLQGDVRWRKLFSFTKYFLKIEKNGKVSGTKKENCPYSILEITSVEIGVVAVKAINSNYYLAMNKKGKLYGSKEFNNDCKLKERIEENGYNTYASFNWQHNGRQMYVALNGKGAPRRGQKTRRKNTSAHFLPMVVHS
Sequence of Dickkopf-related protein 1 (Homo sapiens) (O94907 whole entry, looked up): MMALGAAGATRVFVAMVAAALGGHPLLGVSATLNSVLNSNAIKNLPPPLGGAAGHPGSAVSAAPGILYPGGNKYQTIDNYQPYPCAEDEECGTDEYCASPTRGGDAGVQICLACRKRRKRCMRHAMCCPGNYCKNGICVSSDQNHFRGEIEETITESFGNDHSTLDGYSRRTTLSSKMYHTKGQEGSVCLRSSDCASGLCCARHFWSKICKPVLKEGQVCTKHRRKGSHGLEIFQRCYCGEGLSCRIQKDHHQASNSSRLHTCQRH
Sequence of Torsin-1A-interacting protein 2 (Homo sapiens) (Q8NFQ8 whole entry, looked up): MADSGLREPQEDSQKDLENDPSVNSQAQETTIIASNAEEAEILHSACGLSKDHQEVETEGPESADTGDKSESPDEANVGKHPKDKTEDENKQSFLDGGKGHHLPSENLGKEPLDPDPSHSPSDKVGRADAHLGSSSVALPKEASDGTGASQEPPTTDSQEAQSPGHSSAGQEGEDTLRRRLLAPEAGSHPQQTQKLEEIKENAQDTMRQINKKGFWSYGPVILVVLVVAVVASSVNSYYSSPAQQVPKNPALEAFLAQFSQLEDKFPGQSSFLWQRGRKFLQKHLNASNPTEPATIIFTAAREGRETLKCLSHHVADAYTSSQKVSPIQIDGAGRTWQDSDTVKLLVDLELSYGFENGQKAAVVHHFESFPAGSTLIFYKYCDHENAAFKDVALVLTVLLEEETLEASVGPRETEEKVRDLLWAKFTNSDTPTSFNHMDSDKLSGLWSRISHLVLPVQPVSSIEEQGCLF
Sequence of Follistatin-related protein 3 (Homo sapiens) (O95633 whole entry, looked up): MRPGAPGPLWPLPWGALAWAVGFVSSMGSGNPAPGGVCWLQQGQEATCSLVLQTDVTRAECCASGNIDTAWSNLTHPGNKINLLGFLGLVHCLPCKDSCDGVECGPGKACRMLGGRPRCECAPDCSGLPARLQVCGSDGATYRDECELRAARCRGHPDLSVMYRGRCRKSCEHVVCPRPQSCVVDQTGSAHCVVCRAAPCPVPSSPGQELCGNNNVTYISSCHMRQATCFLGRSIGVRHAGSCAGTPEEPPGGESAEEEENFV

Compound	composite z-score [1]	z-score [2]	z-score [3]	z-score [4]	composite z-score [5]	z-score [6]	composite z-score [7]	composite z-score [8]	composite z-score [9]	composite z-score [10]	composite z-score [11]	composite z-score [12]	composite z-score [13]	z-score [14]	composite z-score [15]	composite z-score [16]	composite z-score [17]	composite z-score [18]	composite z-score [19]	composite z-score [20]
COCCOC(=O)N1C(=O)[C@@]2(c3cc(C#CCNC(N)=O)ccc31)[C@H](c1ccc(O)cc1)N1[C@H](c3ccccc3)[C@H](c3ccccc3)OC(=O)[C@H]1[C@@H]2C(=O)N1CCc2cc(OC)c(OC)cc2C1	1.29	1.05 (inactive)	0.123 (inactive)	1.84 (inactive)	1.47	-0.732 (inactive)	-0.0475	0.978	0.636	-0.0967	0.391	0.206	0.493	-1.41 (inactive)	1.19	-0.447	0.292	1.2	0.372	0.899
CCOC(=O)C1=CC[C@@H](c2ccccc2)N(S(=O)(=O)c2ccc(C)cc2)[C@@H]1C#N	0.712	-0.671 (inactive)	-2.08 (inactive)	0.529 (inactive)	2.69	0.405 (inactive)	0.0979	-0.59	0.749	-0.013	0.921	0.386	0.868	0.694 (inactive)	0.562	-0.199	-0.181	0.364	-0.542	0.767
C=CCC(OC(C)=O)[C@@H]1[C@@H](N(Cc2ccc(-c3ccccc3)cc2)C(=O)Cc2ccc(OC)cc2)c2cc(OCCCO)ccc2N1C(=O)c1ccc2ccccc2c1 (stereo not given in full)	0.238	-0.675 (inactive)	0.121 (inactive)	-0.193 (inactive)	0.622	-0.584 (inactive)	-0.154	0.138	0.0678	-0.17	0.0435	0.0361	-0.002	-0.147 (inactive)	-0.0566	-0.0533	-0.0792	0.538	-0.0863	1.17
COc1ccc([Si](C)(C)[C@H]2[C@H](CC(=O)N(CCO)Cc3ccccc3)O[C@@]3(C(=O)N(Cc4cccc(N5CCCCC5=O)c4)c4ccccc43)[C@@H]2C)cc1	1.45	-1.68 (inactive)	-0.0671 (inactive)	2.14 (inactive)	0.876	1.27 (inactive)	-0.0719	0.659	0.604	-0.045	0.535	-0.147	-0.13	-2.32 (inactive)	0.114	-0.0519	-0.0805	0.436	0.327	0.167
CC[C@@H]1C=C(C(=O)O)[C@H](c2cccc(Cl)c2)N1S(=O)(=O)c1ccc(C)cc1	0.877	-0.848 (inactive)	-0.874 (inactive)	-0.177 (inactive)	3.5	-0.944 (inactive)	0.0595	-0.791	-0.118	-0.128	0.514	0.472	0.692	0.608 (inactive)	0.0519	0.46	-0.527	-0.614	-0.785	0.414
Cc1ccc(S[C@]2(C(=O)NC3CC3)CC(=O)N(C3Cc4ccccc4C3)[C@@H]2c2ccc(CO)cc2I)cc1	0.198	-0.192 (inactive)	-2.85 (inactive)	3.27 (inactive)	1.67	0.844 (inactive)	-0.0771	-0.992	-0.847	-0.269	0.911	0.379	0.524	-1.38 (inactive)	-0.745	-0.641	-1.62	-1.11	-0.826	0.771
CCCCN1CC=CC23O[C@@H]4C=CCCOC(=O)C4[C@H]2C(=O)N(CCO)[C@@H]3C1=O (stereo not given in full)	-0.0141	-0.207 (inactive)	-0.492 (inactive)	-0.19 (inactive)	-0.248	1.5 (inactive)	-0.182	0.132	-0.414	-0.167	-1.33	-0.364	0.297	0.244 (inactive)	0.107	-0.248	-1.19	-0.838	-0.587	0.0542
COC(=O)[C@@]1(Cc2ccc(F)cc2)[C@H]2c3cc(C(=O)N4CCCC4)n(CCSCCO)c3C[C@H]2CN1C(=O)c1ccccc1	-0.665	0.856 (inactive)	1.25 (inactive)	0.727 (inactive)	3.54	-0.0319 (inactive)	0.314	-0.906	0.225	0.0726	1.33	1.02	1.22	-2.25 (inactive)	0.26	-0.273	-0.707	-0.803	-0.957	1.06
CCCCCN1CC=CC23O[C@@H]4/C=C\CCCOC(=O)C4[C@H]2C(=O)N(CCCCCO)[C@@H]3C1=O (stereo not given in full)	-0.409	-0.557 (inactive)	-0.383 (inactive)	-1.39 (inactive)	-2.15	1.62 (inactive)	-0.159	-0.636	-0.0581	-0.175	0.447	-0.267	0.337	-0.831 (inactive)	-0.566	-0.364	-0.779	-0.521	-0.833	0.468
COCCOC(=O)N1C(=O)[C@@]2(c3cc(C#CCNC(N)=O)ccc31)[C@H](c1ccccc1OCCO)N1[C@H](c3ccccc3)[C@H](c3ccccc3)OC(=O)[C@H]1[C@@H]2C(=O)N1CCCCCCC1	1.49	0.221 (inactive)	0.47 (inactive)	2.37 (inactive)	1.79	-0.515 (inactive)	0.365	0.911	1.11	-0.0121	1.42	0.784	0.735	-0.402 (inactive)	0.739	1.11	0.5	1.23	0.557	1.44
COCCOC(=O)N1C(=O)[C@@]2(c3cc(C#CCCO)ccc31)[C@H](C(=O)N1CCN(c3ncccn3)CC1)[C@H]1C(=O)O[C@H](c3ccccc3)[C@H](c3ccccc3)N1[C@@H]2c1ccc(OCCO)cc1	1.53	2.26 (inactive)	1.9 (inactive)	5.64 (inactive)	3.11	-0.466 (inactive)	-0.025	0.86	1.05	0.0193	1.24	-0.019	0.349	-1.1 (inactive)	1.22	0.823	0.592	1.38	0.514	0.356
O=C1O[C@H](c2ccccc2)[C@H](c2ccccc2)N2[C@H]1[C@@H](C(=O)O)[C@]1(C(=O)Nc3ccccc31)[C@H]2c1ccc(OCCO)cc1	1.53	-0.0404 (inactive)	0.414 (inactive)	-0.303 (inactive)	3.27	1.36 (inactive)	-0.065	0.286	0.33	-0.177	0.975	-0.0668	-0.0097	-0.749 (inactive)	0.141	-0.0583	-0.055	0.0497	-0.449	0.601
CO[C@H]1O[C@H](CO)[C@@H](OC(=O)Nc2cccc(F)c2)[C@H](OC(=O)c2cc3ccccc3[nH]2)[C@H]1OC(=O)c1cc2ccccc2[nH]1	0.669	-2 (inactive)	0.201 (inactive)	0.296 (inactive)	0.338	-0.178 (inactive)	-0.15	0.696	0.0453	-0.1	-0.233	-0.448	-0.154	-1.57 (inactive)	0.284	-0.199	-0.213	0.469	0.135	0.0912
Cc1ccc(S[C@]2(C(=O)NCC(C)C)CC(=O)N(C(C)C)[C@@H]2c2ccc(CO)cc2I)cc1	1.53	-1.68 (inactive)	-2.56 (inactive)	-0.0302 (inactive)	0.979	0.97 (inactive)	0.0968	-1.6	-0.0735	-0.127	0.115	0.669	1.28	-1.14 (inactive)	-0.679	-1.03	-0.941	-0.573	-0.7	0.256
C=C[C@H](C)[C@@H](OC(=O)Nc1ccc(SC)cc1)c1ccc(OCCO)cc1	0.191	0.613 (inactive)	-0.583 (inactive)	1.92 (inactive)	1.84	0.441 (inactive)	-0.0391	1.05	0.487	-0.225	1.11	-0.189	0.529	-1.36 (inactive)	1.02	0.321	-0.359	0.379	-0.395	0.246
[N-]=[N+]=NCc1ccccc1[C@H]1OC(c2ccc(OCCCO)cc2)=N[C@@]1(Cc1ccccc1N=[N+]=[N-])C(N)=O	1.56	0.61 (inactive)	-0.678 (inactive)	-1.39 (inactive)	3.31	0.0539 (inactive)	0.0573	0.412	1.09	0.0009	1	0.853	0.879	-0.146 (inactive)	1.3	1.29	0.32	0.828	0.28	1.02
COCCCNC(=O)[C@@]1(Cc2ccccc2I)c2ccccc2C(=O)N(Cc2ccccc2C(F)(F)F)[C@H]1c1ccc(CO)cc1	1.4	-0.784 (inactive)	0.25 (inactive)	0.437 (inactive)	2.47	-0.627 (inactive)	-0.0654	-0.473	0.03	-0.291	0.228	0.201	0.883	0.544 (inactive)	0.0125	-0.559	-1.71	-0.961	-1.68	-0.601
CCOC(=O)C=C1C[C@@H](c2cccc([N+](=O)[O-])c2)O[C@@H](c2cccc([N+](=O)[O-])c2)O1	1.5	1.07 (inactive)	1.8 (inactive)	1.79 (inactive)	2.29	-0.239 (inactive)	0.91	0.327	1.12	0.246	0.765	1.15	0.895	0.435 (inactive)	0.567	1.27	0.46	0.747	0.514	0.594
C[C@]1(C(=O)NC2CC2)c2ccccc2C(=O)N(Cc2cc(F)cc(C(F)(F)F)c2)[C@H]1c1ccc(CO)cc1	1.52	0.257 (inactive)	-0.194 (inactive)	0.217 (inactive)	3.29	0.299 (inactive)	-0.188	-0.104	0.518	-0.312	0.938	-0.554	0.87	-0.224 (inactive)	-0.698	-1.08	-1.16	-0.801	-1.46	-0.672
